# Vaccinia pol inh = inhibitors of vaccinia virus processive DNA synthesis (E9 polymerase); in vitro processive DNA synthesis, absorbance read-out; stronger effect = lower value; normalized absorbance, % (test concentration not listed); hit rate 0.94% among 46,000; in the data active means normalized absorbance mostly below about 85%, no sharp cut-off; inactive means mostly above about 86%
# An asterisk follows results filed as active; ! = a repeat was not active. This is one part of a sample in which hits are shown more often than they occur.
SMILES,Vaccinia pol inh
Cc1ccc2oc(-c3ccccc3)cc(=NCCN(C)C)c2c1,30.3*
COc1cccc(CNC(=O)c2[nH]c3cc(C)ccc3c2Sc2ccc(Cl)cc2)c1OC,94.6
CCC(=O)Nc1ccccc1-c1ccccc1NC(=O)CC,94.5
CC(C)CCNC(=O)c1cc(Sc2ccc(F)cc2)nc2ccccc12,91.0
COc1ccc(Nc2cc(C(=O)NCCc3ccccc3)c3ccccc3n2)cc1,98.8
Cc1ccc(S(=O)(=O)NC(C)C(=O)O)cc1 (stereo unspecified),99.5
COc1ccc(Cc2nc(-c3ccc(Br)cc3)no2)cc1,94.5
COc1cccc(C2NC(C(=O)O)C3C(=O)N(c4cccc(C(=O)O)c4)C(=O)C23)c1O (stereo unspecified),100.1
COC(=O)c1ccc(CSc2nnc3n(N)cnn23)cc1,101.1
CC(=O)n1c2ccccc2c2ccccc21,67.2*
O=C(CCCn1c(=O)c2sccc2n(Cc2ccc(F)cc2)c1=O)NCc1ccc2c(c1)OCO2,98.1
NNc1ccc(C(F)(F)F)cn1,75.9
Cc1ccc(CCNC(=O)c2cc3c(=O)oc4ccc(C)cc4c3s2)cc1,102.9
COc1ccc2c(ccc(/C=C3\Sc4ccccc4N3C)[n+]2C)c1,19.8*
CCOC(=O)c1ccccc1NC(=O)CSc1ncnc2ccccc12,96.6
OC(c1ccc(-n2ccnc2)cc1)c1ccc(-n2ccnc2)cc1,88.4
Cc1c(CC(=O)O)c(=O)oc2c(C)c3occ(C(C)(C)C)c3cc12,97.9
N#CC1=C(N)Oc2c(sc3ccccc23)C1c1ccccc1 (stereo unspecified),106.4
CCc1ccc2oc(-c3ccccc3)cc(=NCc3cccnc3)c2c1,79.8*
Cc1sc(NC(=O)COc2cccc(F)c2)c(C#N)c1C,83.5
Cc1ccc(/C=C2/C=CC(=O)O2)o1,82.4*
COc1ccc2[nH]c3c(N(C)C)ncnc3c2c1,64.0*
CN1C(=O)c2ccccc2C(C(=O)NCCCN2CCCC2=O)C1c1cn(C)c2ccccc12 (stereo unspecified),102.1
N#CC(C#N)=C(Nc1ccccc1Cl)SCc1cccc(F)c1,25.8*
Clc1ccccc1CN1COc2cc3c(cc2C1)OCO3,94.1
SMILES,Vaccinia pol inh
O=C(CSc1nc2c(c(=O)n1-c1ccccc1)SCC2)Nc1ccccc1,99.9
COC(=O)C1=C(NC(=O)COc2ccccc2)CCS1,94.4
N#CC1=C(SCc2ccccc2)SC(c2ccc(C(=O)O)cc2)NC1=O (stereo unspecified),59.8*
COc1ccc(CNc2ccccn2)cc1OC,98.8
O=C1NC(=O)/C(=C\C=C\c2ccccc2)S1,54.9*
Cc1ccc(C(=O)c2cccs2)s1,99.1
N=C1/C(=C\c2coc3ccccc3c2=O)C(=O)N=C2SC=NN12,45.6*
N#CC(CC(=O)c1ccccc1)c1ccccc1 (stereo unspecified),102.3
Cc1ccc(S(=O)(=O)Nc2ccc(Br)cc2C(NCC(=O)O)c2ccccc2)cc1 (stereo unspecified),68.2*
COc1ccc(-c2noc(-c3cc4ccccc4oc3=Nc3ccc(NC(C)=O)cc3)n2)cc1,99.7
O=c1cc(-c2ccccc2)oc2cc(Cl)ccc12,98.4
CC(C)(C)c1ccc(NC(=O)C2CCCCN2S(=O)(=O)c2ccccc2)cc1 (stereo unspecified),94.5
CCOC(=O)c1cnc2ccc(F)cc2c1NCc1cccnc1,94.2
Cc1ccc(NCC(O)Cn2c3ccccc3c3ccccc32)cc1 (stereo unspecified),99.9
N#Cc1cc2c(nc1SCCS(=O)(=O)Cc1ccc(Cl)cc1)CCCC2,99.0
COC(=O)c1cccc2c1-c1ccccc1/C2=N/O,57.6*
N#Cc1ccc(CSc2nc(-c3cccs3)c3c(c2C(=O)O)CCCC3)cc1,99.6
O=C(O)CCCC(=O)c1ccccc1,100.3
Cc1ccc(N=Cc2ccc[nH]2)c(Br)c1,93.6
CC1CCCCN1c1nc(-c2ccccc2O)nc2ccccc12 (stereo unspecified),100.3
Cc1cc(N=Cc2cc(Cl)cc(Cl)c2O)no1,56.3*
Cc1ccc(C(C)NC(=O)c2c(-c3ccccc3Cl)noc2C)c(C)c1 (stereo unspecified),110.7
Cc1cccc(CCNC(=O)c2cc3c(=O)n(C)c4ccccc4c3s2)c1,101.4
Cc1noc(C)c1S(=O)(=O)NCCN1CCN(c2ccccc2F)CC1,98.5
O=C1Nc2ccccc2/C1=C\C1=Cc2ccccc2OC1,92.4
SMILES,Vaccinia pol inh
CC(C)N(Cc1ccccc1)C(=O)C1=CCN(S(=O)(=O)c2ccc(F)cc2)CC1,104.5
O=C1c2ccc(F)cc2C(=O)N1C1CCCCCCC1,97.4
CN=Cc1c(Cl)nc2sccn12,85.5
COc1ccc(-c2noc(-c3ccc(Cl)c(Cl)c3)n2)cc1,100.3
CC(=O)n1c2ccc(C)cc2c2nc3ccccc3nc21,92.9
CCOC(=O)c1cnn(C(=O)c2ccc(-n3c(C)ccc3C)cc2)c1N,66.1*
Cc1cc2c(cc1S(=O)(=O)NCC1CCCO1)n(C)c(=O)c(=O)n2C (stereo unspecified),106.9
Cn1nc(C(F)(F)F)c(/C=N/O)c1Sc1ccccc1,83.8
COC(=O)c1c(C)nn(C(=O)c2cccs2)c1-c1snnc1C,100.5
O=C(NCc1ccccc1)C1CCCN1c1nnc(N2CCCC2=O)s1 (stereo unspecified),101.0
CCN1C(=O)C(=Cc2ccc(N3CCOCC3)cc2OC)C(=O)N(CC)C1=S,101.6
CCOc1ccc(NC(=O)CN2C(=O)S/C(=C/c3ccc(Cl)cc3)C2=O)cc1,98.7
CCCOc1ccc2c(C)c(CCC)c(=O)oc2c1,101.9
Cc1cccc(Cl)c1-n1sc(=O)n(CC2CC2)c1=O,100.1
O=C(c1cccc(Cl)c1)N1CCNCC1,111.2
NNc1nc2cc3c(cc2s1)OCO3,50.1*
CCCOC(=O)CN1C(=O)/C(=C/c2ccccc2)SC1=S,85.7
CC1=C(/C=C/C(C)=C/C=C/C(C)=C\C(=O)O)C(C)(C)CCC1,29.0*
CCC(C)c1ccc(NC(=O)COC(=O)/C=C/c2cccs2)cc1 (stereo unspecified),97.6
O=C(OCc1ccccc1Cl)c1ccco1,75.9
Cc1cccc(NC(=O)CCC2=NS(=O)(=O)c3cc(Br)cnc3N2)c1,95.9
COc1ccc2c(c1OC)CN(C)CCc1cc3c(cc1C(O)C2)OCO3 (stereo unspecified),110.1
CNC[C@@H](O)c1ccc(O)c(O)c1,97.0
O=C(NCc1cccnc1)C(=O)c1c(O)[nH]c2ccccc12,95.4
O=C1NC(=S)S/C1=C/c1ccc(-c2cccc(C(F)(F)F)c2)o1,79.5*
SMILES,Vaccinia pol inh
Cc1ccc2oc(-c3ccccc3)cc(=NCCO)c2c1,48.6*
S=C(Nc1ccccc1)Nc1ccccc1-c1nc2ccccc2[nH]1,68.5*
O=C(NCCCN1CCCC1)c1csc2c1CCCCC2,97.9
Cc1ccc2c(c1)-c1onc(C(=O)NC3CCCc4ccccc43)c1CO2 (stereo unspecified),100.0
COc1ccc(-c2coc3cc4oc(=O)c(CC(=O)O)c(C)c4cc23)cc1,86.1
Cc1ccc(S(=O)(=O)c2c(O)c3ccc(C(=O)NCc4ccccc4Cl)cc3[nH]c2=O)cc1,85.0
O=C(Cn1c(=O)n2nc(-c3ccccc3)nc2c2ccccc21)c1ccc(Br)cc1,104.1
CC(=C/C(=O)O)/C=C/c1ccccc1,100.9
Nc1nccc(-c2ccco2)n1,98.1
Cc1ccc(Cc2nnc(C(=O)NCc3ccccc3)o2)cc1,103.6
CC1(C)O[C@@H]2CC3C4C[C@H](F)C5=CC(=O)CC[C@]5(C)C4[C@@H](O)C[C@]3(C)[C@]2(C(=O)CO)O1 (stereo partly specified),95.2
CCN(CC)c1nc2ccccc2c(=O)n1-c1ccccc1,99.3

# Compound activity (PubChem BioAssay)
